In PubChem BioAssay (NCI):
Compounds without any hit were thinned out: in the full panel of roughly 79,000, 15% have a hit. The source made the active and inactive calls. Cut-off read from the data, not from the text of the source: active = growth inhibition above about 70%; inactive = the rest.

Key:
[1] = NCI Yeast Anticancer Drug Screen. Data for the rad50 strain (AID 155);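 note: 0% = growth of vehicle-only cultures of the same strain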; settings: S. cerevisiae rad50 strain growth inhibition; at 50.0 µM; active compounds read high
Outline: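 Yeast carrying a defined DNA repair defect were exposed to test compounds, and growth was compared with vehicle-treated controls to give percent inhibition.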

[2] = NCI Yeast Anticancer Drug Screen. Data for the mec2-1 strain (AID 157); settings: S. cerevisiae mec2-1 strain, at 50.0 µM, active compounds read high
Outline: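 Yeast mec2-1 mutant treated with compound. Readout: growth inhibition vs vehicle controls.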

[3] = NCI Yeast Anticancer Drug Screen. Data for the sgs1 mgt1 strain (AID 161);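 note: 0% = growth of cultures given vehicle only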; settings: S. cerevisiae sgs1 mgt1 strain, at 50.0 µM, active compounds read high
Outline: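 Genetically altered yeast, compound exposure, growth inhibition relative to vehicle.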

[4] = NCI Yeast Anticancer Drug Screen. Data for the cln2 rad14 strain (AID 165);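 note: 0% = growth equal to vehicle treated cultures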; settings: S. cerevisiae cln2 rad14 strain, at 50.0 µM, active compounds read high
Outline: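 cln2 rad14 yeast strain; compound exposure; growth inhibition read vs vehicle controls.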

[5] = NCI Yeast Anticancer Drug Screen. Data for the bub3 strain (AID 167); settings: S. cerevisiae bub3 mutant strain, at 50.0 µM, active compounds read high
Outline: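 Compounds were applied to a genetically altered yeast strain carrying a cell-cycle control defect. Growth inhibition was scored against vehicle-treated controls.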

[6] = NCI Yeast Anticancer Drug Screen. Data for the mlh1 rad18 strain (AID 175); settings: S. cerevisiae mlh1 rad18 strain growth inhibition; at 50.0 µM; active compounds read high
Outline: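 Yeast w/ defined DNA-repair lesions; compound exposure; growth vs vehicle controls → % inhibition.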

Measured: growth inhibition

O=C(N/N=C/c1cc(Cl)cc(Cl)c1[O-])c1ccccc1O.O=C(N/N=C/c1cc(Cl)cc(Cl)c1[O-])c1ccccc1O.[Cu+2]
inactive: [1] -6.05% | [2] -16.2% | [3] -17.8% | [4] -38.2% | [5] -12.7% | [6] 12.3%

CC(C)(C)P(O)(=S)c1ccccc1 (stereo unspecified) (tested in a mixture with another compound)
inactive: [1] 2.65% | [2] 2.1% | [3] 1.9% | [4] -34.2% | [5] -24.6% | [6] 5.35%

NC(CCSCCF)C(=O)O (stereo unspecified)
inactive: [1] 36.9% | [2] 8.6% | [3] 12.8% | [4] -2.65% | [5] 24.4% | [6] 35%

CCC(=O)NCC1CCCN2CCCCC12 (stereo unspecified)
inactive: [1] -4.55% | [2] -8.35% | [3] -18.5% | [4] 2.65% | [5] 6.95% | [6] -22%

O=C1NC(=O)C(Cc2cccc(OCc3ccccc3)c2)C(=O)N1
inactive: [1] 20.1% | [2] 2.2% | [3] -1.65% | [4] 5.1% | [5] 0.1% | [6] -52%

O=C(O)C(Cl)C(=O)O
inactive: [1] -4.4% | [2] -7.8% | [3] 9% | [4] -26.4% | [5] -0.35% | [6] -13.9%

O=C1NC(=O)C(Cc2cccc(Cl)c2)C(=O)N1
inactive: [1] 15.1% | [2] -6.9% | [3] -15.8% | [4] -8.05% | [5] 0.55% | [6] -36%

[NH2-].[NH2-].[NH2-].[NH2-].[NH2-].[NH2-].[Ru+6]
inactive: [1] -15.8% | [2] -12.1% | [3] -21.9% | [4] 9.4% | [5] -24.1% | [6] -20.8%

C1CCNCC1.COc1ccccc1C(=O)[CH-]C(=O)C(F)(F)F.COc1ccccc1C(=O)[CH-]C(=O)C(F)(F)F.COc1ccccc1C(=O)[CH-]C(=O)C(F)(F)F.COc1ccccc1C(=O)[CH-]C(=O)C(F)(F)F.[Eu+3]
inactive: [1] 56.3% | [2] 48.5% | [3] 48.9% | [4] 34.1% | [5] 29.8% | [6] 64.5%

CC(=O)OC1OC(CS[As](C)C)C(OC(C)=O)C(OC(C)=O)C1OC(C)=O (stereo unspecified)
inactive: [1] 58.6% | [2] -3.05% | [3] 54.8% | [4] 28.7% | [5] 17.6% | [6] 52.5%

CC(=O)[C-](Br)C(C)=O.CC(=O)[C-](Br)C(C)=O.CC(=O)[C-](Br)C(C)=O.[Ru+3]
inactive: [1] 1.05% | [2] 1% | [3] -15.9% | [4] -15.1% | [5] 17.8% | [6] 14.5%

O=P(Oc1ccccc1)(Oc1ccccc1)Oc1c(Cl)c(Cl)c(O)c(Cl)c1Cl
inactive: [1] 23.6% | [2] 10% | [3] 38.9% | [4] 19.1% | [5] -16.4% | [6] 2.35%

C=CCc1cc(OC)c2c(c1OC)OCO2
inactive: [1] 6.3% | [2] 8.95% | [3] -0.7% | [4] 2.05% | [5] -1.9% | [6] 7.05%

[C-]#[O+].[C-]#[O+].[C-]#[O+].[C-]#[O+].[C-]#[O+].[C-]#[O+].[C-]#[O+].[C-]#[O+].[C-]#[O+].[CH2-]C.[Co].[Co].[Co]
inactive: [1] 25.6% | [2] 9.9% | [3] 19.1% | [4] -2.3% | [5] 24.2% | [6] 33.8%

CCOP(=O)(OCC)C(C)(C)OC(=O)NC#N
inactive: [1] -24.2% | [2] -63.5% | [3] -36.2% | [4] -8.85% | [5] -13.6% | [6] -28.8%

CC1(C)N=C(N)N=C(N)N1c1ccc(CCc2cc(Cl)ccc2S(=O)(=O)F)c(Cl)c1
active: [1] 99.5% | [2] 99.7% | [3] 99.7% | [4] 99.2% | [5] 99.3% | [6] 99.5%

Cc1ccc(-n2c(=O)[nH]c3ccccc3c2=O)cc1[N+](=O)[O-]
inactive: [1] 12.9% | [2] 12.3% | [3] 33% | [4] 23.2% | [5] 35.4% | [6] 26.6%

Nc1cc(S(=O)(=O)F)cc(Cl)c1O
inactive: [1] 25.2% | [2] -3.55% | [3] 14.9% | [4] -61.2% | [5] 23.2% | [6] 24.6%

O=C(Cl)c1ccc[nH]1
inactive: [1] -0.95% | [2] -13.9% | [3] -13.7% | [4] 21.1% | [5] -25.6% | [6] -0.15%

O=C1NCCCC1(Cl)Cl
inactive: [1] 4.75% | [2] -1.25% | [3] 4.2% | [4] -16.3% | [5] -10.6% | [6] 13.2%

S=C([S-])N1CCCCC1.S=C([S-])N1CCCCC1.[Zn]
inactive: [4] 22.9% | [5] -3% | [6] 65%
active: [1] 79.5% | [2] 73.3% | [3] 96%
